Source: PubChem BioAssay (Tox21)
Records with an inconclusive call do not appear. Activity calls are given as the source filed them. Calls come from the whole dose curve; as a rule, active = well fitted curve in the direction sought with a large enough effect in the repeat runs; inconclusive = weak or mixed curves; inactive = no such curve, though single readings can be large; an effect the other way counts as inactive or inconclusive.

Tests used:
[1] = A CellTox Green Cytotoxicity Assay to monitor cytotoxicity in HEK293 cells - 40 hour (AID 1224871); note: nearly all actives have a fitted effect of over 45% in size
Procedure, shortened: (§1)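 Seeding of HEK293 cells together with cytotoxicity dye preceded a 5 h incubation at 37 C/5% CO2. Test compounds in DMSO were then added and fluorescence monitored across 40 h.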

[2] = qHTS RealTime-Glo MT Cell Viability Assay in HEK293 cells - 16 hour (AID 1224872); note: nearly all actives have a fitted effect of over 50% in size; note: potency is the fitted concentration of half-maximal effect; for activity change, negative = cytotoxicity: top concentration of the series differs between compounds
Procedure, shortened: (§2)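 Viability tracked continuously by luminescence as live cells reduce a prosubstrate for NanoLuc; HEK293 cells preincubated 5 h, compound-treated at 37 C, and read at 0, 8, 16, 24, 32 and 40 h.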

[3] = qHTS RealTime-Glo MT Cell Viability Assay in HepG2 cells - 8 hour (AID 1224873); note: nearly all actives have a fitted effect of over 55% in size
Procedure, shortened: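 HepG2 cells mixed with RealTime-Glo MT reagents (NanoLuc plus cell-permeant prosubstrate) were seeded at 600 cells/well, incubated 5 h at 37 C/5% CO2, then pinned with compounds in DMSO; nonlytic luminescence tracked viability during 40 h treatment.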

[4] = qHTS RealTime-Glo MT Cell Viability Assay in HEK293 cells - 40 hour (AID 1224874); settings: RealTime-Glo luminescence; max response: stronger effect = lower value; note: nearly all actives have a fitted effect of over 50% in size; note: potency is the fitted concentration of half-maximal effect
Procedure, shortened: (§3)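 Tox21 screen in HEK293 using RealTime-Glo MT chemistry, with cells and reagent co-dispensed. Luminescence proportional to viable cell number was captured at intervals during 40 h compound exposure at 37 C.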

[5] = A CellTox Green Cytotoxicity Assay to monitor cytotoxicity in HEK293 cells - 24 hour (AID 1224875); note: series mostly up to about 77 µM; nearly all actives have a fitted effect of over 45% in size
Procedure, shortened: as §1

[6] = A CellTox Green Cytotoxicity Assay to monitor cytotoxicity in HepG2 cells - 16 hour (AID 1224876); note: nearly all actives have a fitted effect of over 45% in size
Procedure, shortened: (§4)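 Nonlytic assay: viable cells exclude the dye, so fluorescence scales with cell death. HepG2 at 600 cells/well, compounds added after 5 h, signal read across 40 h.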

[7] = qHTS RealTime-Glo MT Cell Viability Assay in HepG2 cells - 32 hour (AID 1224877); note: nearly all actives have a fitted effect of over 55% in size
Procedure, shortened: (§5)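 Viability was tracked continuously by NanoLuc luminescence from prosubstrate reduced by living HepG2 cells, at successive time points over 40 h of compound exposure. Cells with reagent were preincubated 5 h at 37 °C before compound addition.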

[8] = A CellTox Green Cytotoxicity Assay to monitor cytotoxicity in HepG2 cells - 24 hour (AID 1224878); note: nearly all actives have a fitted effect of over 45% in size
Procedure, shortened: as §4

[9] = A CellTox Green Cytotoxicity Assay to monitor cytotoxicity in HepG2 cells - 40 hour (AID 1224879); note: nearly all actives have a fitted effect of over 40% in size
Procedure, shortened: as §4

[10] = qHTS RealTime-Glo MT Cell Viability Assay in HEK293 cells - 0 hour (AID 1224880)
Procedure, shortened: as §3

[11] = A CellTox Green Cytotoxicity Assay to monitor cytotoxicity in HEK293 cells - 32 hour (AID 1224881); note: nearly all actives have a fitted effect of over 40% in size
Procedure, shortened: as §1

[12] = A CellTox Green Cytotoxicity Assay to monitor cytotoxicity in HepG2 cells - 32 hour (AID 1224883); note: nearly all actives have a fitted effect of over 50% in size
Procedure, shortened: as §4

[13] = A CellTox Green Cytotoxicity Assay to monitor cytotoxicity in HEK293 cells - 8 hour (AID 1224884); note: nearly all actives have a fitted effect of over 35% in size
Procedure, shortened: as §1

[14] = qHTS RealTime-Glo MT Cell Viability Assay in HepG2 cells - 16 hour (AID 1224885); note: nearly all actives have a fitted effect of over 50% in size
Procedure, shortened: as §5

[15] = qHTS RealTime-Glo MT Cell Viability Assay in HEK293 cells - 24 hour (AID 1224886)
Procedure, shortened: as §2

[16] = qHTS RealTime-Glo MT Cell Viability Assay in HEK293 cells - 8 hour (AID 1224887); note: nearly all actives have a fitted effect of over 50% in size; note: potency is the fitted concentration of half-maximal effect; for activity change, negative = cytotoxicity: top concentration of the series differs between compounds
Procedure, shortened: as §3

[17] = A CellTox Green Cytotoxicity Assay to monitor cytotoxicity in HEK293 cells - 16 hour (AID 1224888); note: nearly all actives have a fitted effect of over 35% in size
Procedure, shortened: as §1

[18] = qHTS RealTime-Glo MT Cell Viability Assay in HepG2 cells - 0 hour (AID 1224889); note: nearly all actives have a fitted effect of over 50% in size
Procedure, shortened: as §5

[19] = A CellTox Green Cytotoxicity Assay to monitor cytotoxicity in HepG2 cells - 8 hour (AID 1224890); note: nearly all actives have a fitted effect of over 45% in size
Procedure, shortened: as §4

[20] = A CellTox Green Cytotoxicity Assay to monitor cytotoxicity in HepG2 cells - 0 hour (AID 1224882); note: nearly all actives have a fitted effect of over 35% in size
Procedure, shortened: as §4
% is set by controls: 0 for no effect and ±100 for the full control effect.

N[C@@H](COP(=O)(O)O)C(=O)O
inactive: cytotoxicity increase [1] -6.71% [at 15.8 µM] | activity change, negative = cytotoxicity [2] 6.19% [at 15.8 µM] | viability change, negative = cytotoxic [3] 0.974% [at 15.8 µM] | max response [4] 7.08% | activity change [5] -7.17% [at 15.8 µM] | cytotoxicity increase [6] 1.02% [at 15.8 µM] | activity change, negative = cytotoxic [7] 1.44% [at 15.8 µM] | cytotoxicity [8] 0.599% [at 15.8 µM] | cytotoxicity increase [9] -0.277% [at 15.8 µM] | activity change, negative = cytotoxicity [10] 12.6% [at 15.8 µM] | cytotoxicity increase [11] -6.18% [at 15.8 µM] | cytotoxicity increase [12] -0.733% [at 15.8 µM] | cytotoxicity increase [13] -2.54% [at 15.8 µM] | activity change, negative = cytotoxic [14] 1.13% [at 15.8 µM] | activity change, negative = cytotoxicity [15] 1.75% [at 15.8 µM] | activity change, negative = cytotoxicity [16] 10.1% [at 15.8 µM] | activity change [17] -5.61% [at 15.8 µM] | activity change, negative = cytotoxicity [18] -1.1% [at 15.8 µM] | cytotoxicity increase [19] 3.11% [at 15.8 µM]

CCC(C)(CCC(C)C)C(=O)O (configuration not stated)
inactive: Potency [1] | Potency [2] | outcome [3] | max response [4] 2.99% | outcome [5] | outcome [6] | outcome [7] | outcome [8] | Potency [9] | Potency [10] | Potency [11] | Potency [12] | Potency [13] | outcome [14] | Potency [16] | Potency [18] | outcome [19]

COc1ccc(C2CNC(=O)C2)cc1OC1CCCC1 (configuration not stated)
inactive: Potency [1] | Potency [2] | outcome [3] | max response [4] -17.5% | outcome [5] | outcome [6] | outcome [7] | outcome [8] | Potency [9] | Potency [10] | Potency [11] | Potency [12] | Potency [13] | outcome [14] | Potency [15] | Potency [16] | outcome [17] | Potency [18] | outcome [19]

O=C(O)C(=O)Cc1ccccc1
inactive: Potency [1] | Potency [2] | outcome [3] | max response [4] 14.4% | outcome [5] | outcome [6] | outcome [7] | outcome [8] | Potency [9] | Potency [10] | Potency [11] | outcome [20] | Potency [12] | outcome [14] | Potency [16] | outcome [17] | Potency [18] | outcome [19]

C=C(C)C1CCC(C)(O)CC1 (configuration not stated)
inactive: Potency [1] | Potency [2] | outcome [3] | max response [4] 2.04% | outcome [5] | outcome [6] | outcome [7] | outcome [8] | Potency [9] | Potency [10] | Potency [11] | Potency [12] | Potency [13] | Potency [15] | Potency [16] | outcome [17] | Potency [18] | outcome [19]

CCOc1cc([N+](=O)[O-])c(OCC)cc1N1CCOCC1
inactive: Potency [1] | outcome [3] | outcome [5] | outcome [6] | outcome [7] | outcome [8] | Potency [9] | Potency [10] | Potency [11] | Potency [12] | Potency [13] | outcome [14] | outcome [17] | Potency [18] | outcome [19]
active: Potency [2] 19.5 µM | Potency [4] 15.5 µM | Potency [16] 15.5 µM

O=C(c1ccc(O)cc1)c1ccc(O)c(O)c1O
inactive: Potency [1] | Potency [2] | outcome [3] | max response [4] -10.5% | outcome [5] | outcome [6] | outcome [7] | outcome [8] | Potency [9] | Potency [10] | Potency [11] | outcome [20] | Potency [12] | outcome [14] | Potency [16] | outcome [17] | Potency [18] | outcome [19]

CCOC(=O)c1ccc(OC(=O)CCCCCN=C(N)N)cc1
inactive: Potency [1] | Potency [2] | outcome [3] | max response [4] -15.8% | outcome [5] | outcome [6] | outcome [7] | outcome [8] | Potency [9] | Potency [10] | Potency [11] | Potency [12] | outcome [14] | Potency [15] | Potency [16] | outcome [17] | Potency [18] | outcome [19]

COc1cc2c(cc1OC)C(=O)CC2
inactive: Potency [1] | Potency [2] | outcome [3] | max response [4] -24.5% | outcome [5] | outcome [6] | outcome [7] | outcome [8] | Potency [9] | Potency [10] | Potency [11] | Potency [12] | Potency [13] | outcome [14] | Potency [15] | Potency [16] | Potency [18] | outcome [19]

O=C(OCC(COC(=O)c1cccnc1)(COC(=O)c1cccnc1)COC(=O)c1cccnc1)c1cccnc1
inactive: Potency [1] | Potency [2] | outcome [3] | max response [4] 10.7% | outcome [5] | outcome [6] | outcome [7] | outcome [8] | Potency [9] | Potency [10] | Potency [11] | Potency [12] | Potency [13] | outcome [14] | Potency [15] | Potency [16] | outcome [17] | Potency [18] | outcome [19]

CCCCCOC(=O)CCC
inactive: Potency [1] | Potency [2] | outcome [3] | max response [4] -0.243% | outcome [5] | outcome [6] | outcome [7] | outcome [8] | Potency [9] | Potency [10] | Potency [11] | Potency [12] | Potency [13] | Potency [15] | Potency [16] | outcome [17] | Potency [18] | outcome [19]

c1ccc2c(c1)ccc1c3ccccc3ccc21
inactive: Potency [1] | Potency [2] | outcome [3] | max response [4] 6.22% | outcome [5] | outcome [6] | outcome [7] | outcome [8] | Potency [9] | Potency [10] | Potency [11] | Potency [12] | Potency [13] | outcome [14] | Potency [15] | Potency [16] | outcome [17] | Potency [18] | outcome [19]

OC[C@H](Cc1cccc(O)c1)[C@H](CO)Cc1cccc(O)c1
inactive: Potency [1] | Potency [2] | outcome [3] | max response [4] -10.5% | outcome [5] | outcome [6] | outcome [7] | outcome [8] | Potency [9] | Potency [10] | Potency [11] | Potency [12] | Potency [13] | outcome [14] | Potency [15] | Potency [16] | outcome [17] | Potency [18] | outcome [19]

CN1CCN(CC(=O)N2c3ccccc3C(=O)Nc3cccnc32)CC1
inactive: cytotoxicity increase [1] -2.67% [at 6.97 µM] | activity change, negative = cytotoxicity [2] 13.3% [at 6.97 µM] | viability change, negative = cytotoxic [3] 0.562% [at 6.97 µM] | max response [4] 6.66% | activity change [5] -2.09% [at 6.97 µM] | cytotoxicity increase [6] -11.9% [at 6.97 µM] | activity change, negative = cytotoxic [7] 1.53% [at 6.97 µM] | cytotoxicity [8] -12.6% [at 6.97 µM] | cytotoxicity increase [9] -15.8% [at 6.97 µM] | activity change, negative = cytotoxicity [10] 7.23% [at 6.97 µM] | cytotoxicity increase [11] -2.73% [at 6.97 µM] | cytotoxicity increase [12] -13% [at 6.97 µM] | cytotoxicity increase [13] -1.13% [at 6.97 µM] | activity change, negative = cytotoxic [14] 0.498% [at 6.97 µM] | activity change, negative = cytotoxicity [15] 6.44% [at 6.97 µM] | activity change, negative = cytotoxicity [16] 17.8% [at 6.97 µM] | activity change [17] -1.08% [at 6.97 µM] | activity change, negative = cytotoxicity [18] 2.23% [at 6.97 µM] | cytotoxicity increase [19] -13.9% [at 6.97 µM]
